TDP1 cell noCPT = qHTS for Inhibitors of human tyrosyl-DNA phosphodiesterase 1 (TDP1): qHTS in cells in absence of CPT; DT40 Tdp1-/- hTDP1 cells, no CPT, ATP luminescence, 48 h; Potency, µM (highest dose often 46.2 µM), inactives show top-dose activity change, negative = growth inhibition, hits mostly inhibitors; 420,000 compounds, 15% hits; AID 686978, 2013; further: potency means the concentration at half of the fitted maximal effect; nearly all actives have a fitted effect of over 55% in size
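Growth of hTDP1-complemented DT40 Tdp1-knockout cells is measured by ATP luminescence after at least 48 hr compound exposure at 37 °C, with DMSO substituting for the 20 nM CPT used in the parallel screen.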
HT1080NT lethal = qHTS for induction of synthetic lethality in tumor cells producing 2HG: qHTS for the HT-1080-NT fibrosarcoma cell line. HT-1080-NT fibrosarcoma viability, CellTiter-Glo ATP luminescence, 48 h. Potency, µM (titrated, usually from 46.1 µM), without a hit: top-dose activity, negative = less viability, actives largely listed as cytotoxic. 360,000 compounds, 1.6% hits. AID 686970, 2013;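 further: NT is the 2HG producing partner of a matched IDH1 knockdown line; potency means the concentration at half of the fitted maximal effect; 0% = DMSO-treated cells and -100% = media-only wells without cells; nearly all actives have a fitted effect of over 55% in size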
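Viability of the 2HG-overproducing fibrosarcoma line after 48 hours of compound exposure at 37 degrees C was determined by luminescence with CellTiter-Glo, and concentration-effect curves were then fitted and categorized.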
DT40 TDP1 CPT = qHTS for Inhibitors of human tyrosyl-DNA phosphodiesterase 1 (TDP1): qHTS in cells in presence of CPT | chicken DT40 Tdp1-/-;hTDP1 cells + 20 nM CPT, ATP luminescence, 48 h | Potency, µM (titrated, usually from 46.2 µM), without a hit: at the top dose activity change, negative = growth inhibition, usual class: inhibitors | 420,000 compounds, 12% hits; further: potency means the concentration at half of the fitted maximal effect; nearly all actives have a fitted effect of over 55% in size
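Cell growth measured by CellTiter-Glo luminescence after a minimum 48 h, 37 C compound exposure with 20 nM CPT in Tdp1-knockout DT40 cells stably expressing hTDP1, seeded 400/well; qHTS titration format.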
HT1080 IDH1KD tx = qHTS for induction of synthetic lethality in tumor cells producing 2HG: qHTS for the HT-1080-IDH1KD cell line; HT-1080 IDH1 knockdown viability, ATP luminescence, 48 h; Potency, µM (titrated, usually from 46.1 µM), for inactives: top-dose activity, negative = toxicity, hits mostly cytotoxic; 360,000 compounds, 2% hits; AID 686971, 2013;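 further: potency means the concentration at half of the fitted maximal effect; 0% = DMSO wells and -100% = cell-free medium wells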
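After a 2 h attachment period, IDH1KD HT-1080 cells took pin-transferred compound for 48 h at 37 °C; ATP-based luminescence after 10 min room-temperature reagent incubation reported viability.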
IL1B secr inh = qHTS for Inhibitors of Inflammasome Signaling: IL-1-beta AlphaLISA Primary Screen. 360,000 compounds, 4.7% hits. THP-1 LPS/ATP IL-1B secretion, AlphaLISA, 16 h; stronger effect = lower value. activity change, % at 57.5 µM; in the data active means activity change below about -50%; inconclusive means mostly about -30% to -49%
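Secreted IL-1B measured by AlphaLISA bead assay after 16 h compound exposure of THP-1 cells; compounds (final up to 57.5 uM) added 1 h before LPS (250 ng/mL) and ATP (1.25 mM) stimulation; lower signal means less secretion.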
An asterisk follows results filed as active; ? = inconclusive; . = no result shown; [ ] = another dose, or the depositor's remark. Only some compounds are listed: those with a hit (about 19% of all), similar ones and a draw of the others. Unless noted, the call rests on the fitted dose curve; in most records, active means well fitted curve in the direction sought with a large enough effect; inconclusive means small, poorly fitted or top-dose-only effect, or another doubt; inactive means no such curve, though single readings can be large; an effect the other way counts as inactive or inconclusive. Unless noted, on the % scale 0 is the no-effect control and ±100 the full control effect.

SMILES	TDP1 cell noCPT	HT1080NT lethal	DT40 TDP1 CPT	HT1080 IDH1KD tx	IL1B secr inh
Nn1c(-c2cccc([N+](=O)[O-])c2)nc2ccccc2c1=O	-2%	1%	3%	-26%	-1
CCCSc1nnc2n(C)c(=O)c3c4c(sc3n12)CCC4	?	-20%	?	?	1
COc1cc2ccccc2cc1C(=O)Nc1ccc(Br)cn1	-8%	2%	?	0%	16
O=C(COc1ccccc1Br)N1CCN(C(=O)c2cccs2)CC1	?	2%	4%	7%	0
COc1ccc(-c2ccc(C(=O)NCc3ccc(N4CCN(C)CC4)cc3)c3occc23)c(C)c1	16µM*	23µM*	16µM*	?	?
CC1(Oc2ccc(CC#N)cc2)CCN(Cc2ccc(-n3ccnc3)cc2)C1 (stereo unspecified)	13µM*	27%	?	18%	-1
CCOC(=O)C1(CCOc2ccccc2)CCN(Cc2ccc3nonc3c2)CC1	21µM*	-25%	?	-29%	-1
Cn1c(=O)c(C(=O)CSc2nncs2)c(N)n(Cc2ccccc2)c1=O	?	-2%	-26%	0%	-7
COC(=O)c1ccccc1NC(=O)c1cnn2c(C(F)F)cc(C3CC3)nc12	15µM*	?	?	?	-9
COc1ccc(CN(Cc2ccccn2)C(=O)CN2C(=O)C(C)Oc3ccccc32)cc1 (stereo unspecified)	21µM*	6%	?	10%	-5
O=C(COc1ccc(F)cc1)N(Cc1ccco1)C1CCS(=O)(=O)C1 (stereo unspecified)	-1%	3%	-7%	12%	1
Cn1c(NC(=O)c2cccs2)c(-c2cccs2)c(=O)c2ccccc21	-27%	-10%	23µM*	-6%	12
O=C(NCc1cccnc1)c1ccc(NC(=O)c2cccc([N+](=O)[O-])c2)cc1	-82%	?	15µM*	3.7µM*	-10
Cc1ccc(C)c(CN2C(=O)c3ccccc3S(=O)c3ccc(C(=O)N4CCN(c5ccccn5)CC4)cc32)c1 (stereo unspecified)	16µM*	?	?	-12%	-24
COc1ccc(NS(=O)(=O)c2ccc(NC(=S)NCC3CCCO3)cc2)cc1 (stereo unspecified)	?	-5%	15µM*	-17%	48
O=C(Nc1cccc([N+](=O)[O-])c1)c1ccc(CN2CCOCC2)cc1	-25%	4%	-5%	0%	-9
CN1CC(=O)N(CC(=O)NC2CCCCC2)C1=O	-2%	8%	-3%	12%	11
CC(C)CCNC(=O)c1onc(CSc2ccc(F)c(F)c2)c1C(=O)NCCC(C)C	?	6%	?	0%	-20
COc1ccc(-c2cc(C(F)(F)F)nc(SCC(=O)NCCc3ccc(OC)c(OC)c3)n2)cc1	21µM*	.	21µM*	.	.
CCc1ccc(S(=O)(=O)Nc2cccc(-c3ccc(N4CCOCC4)nn3)c2)cc1	?	.	8.2µM*	.	.
O=C(Cc1n[nH]c(=O)c2ccccc12)N1CCN(S(=O)(=O)c2ccc(F)c(Cl)c2)CC1	-22%	-20%	-8%	0%	-3
CC(C)CC(=O)Nc1nc(=S)ss1	10µM*	-2%	?	-2%[9.24 µM]	-1
COc1ccc(NC(=O)c2ccccc2N(Cc2ccccc2)S(C)(=O)=O)c(OC)c1	?	4%	23µM*	-17%	-10
CC(=O)c1ccc(NC(=O)c2sc(-n3nc(C)c(Cc4ccccc4)c3C)nc2C)cc1	16µM*	.	23µM*	.	.
COc1ccc(-c2noc(CCC(=O)N3CCN(c4ccc(F)cc4)CC3)n2)cc1	-15%	3%	-27%	6%	23
SMILES	TDP1 cell noCPT	HT1080NT lethal	DT40 TDP1 CPT	HT1080 IDH1KD tx	IL1B secr inh
Cc1occc1-c1nnc(SCC(=O)N2CCCCC2)o1	0%	13%	-17%	3%	23
Cc1nc2c(-c3ccccc3)c[nH]n2c(=O)c1Cc1ccccc1	23µM*	7%	23µM*	-4%	-3
Cc1ccc(N2CC(C(=O)Nc3ccc(S(=O)(=O)Nc4ncccn4)cc3)CC2=O)cc1C (stereo unspecified)	2%	5%	12%	2%	-11
COC(C[C@@H](O)[C@@H](C)[C@H](O)COCc1ccccc1)OC	-17%	8%	1%	10%	21
CCn1nnc(NC(=O)c2cccc(-c3cc4ccccc4oc3=O)c2)n1	?	-1%	-13%	-1%	-4
O=C(Nc1ccc(Cl)c(S(=O)(=O)N2CCOCC2)c1)c1cc2ccccc2oc1=O	?	4%	?	9%	7
O=C(CCCSc1nc2ccccc2[nH]1)NC(c1ccccc1)c1ccccc1	15µM*	-4%	12µM*	-4%	27
CSc1ccc(S(=O)(=O)N2CCC(C(=O)N3CCc4ccccc4C3)CC2)cc1	?	-3%	?	-15%	-64*
C/C(=N\NC(=O)c1ccccc1O)c1c(O)cc(C)oc1=O	?	?	?	10µM*	69
O=C(NCc1nc2ccccc2[nH]1)C1=C[C@H](c2coc3ccccc3c2=O)C[C@H](OCCCCO)O1	?	0%	21µM*	-1%	-26
CS(=O)(=O)N(CC(=O)Nc1ccccc1C(=O)NCc1ccco1)c1ccccc1F	-28%	-3%	3%	-1%	10
CC(C)(C)C1CCc2onc(C(=O)Nc3sc4c(c3C(N)=O)CCCC4)c2C1 (stereo unspecified)	-27%	.	19%	.	.
Cc1nc2ccccc2c(=O)n1NC(=O)CCC(=O)O	8%	-16%	-3%	1%	8
CCN(c1ccc(C)cc1)S(=O)(=O)c1nnc(NC(=O)C2CCCCC2)s1	10µM*	.	?	.	.
CCOC(=O)CCC(=O)O[C@H]1C(O[C@@H]2C(C)[C@H](O[C@H]3C[C@@](C)(OC)C(O)C(C)O3)C(C)C(=O)OC(CC)[C@@](C)(O)C(O)[C@H](C)C(=O)C(C)C[C@]2(C)O)OC(C)CC1N(C)C (stereo partly specified)	-3%	.	3%	.	.
O=c1c2cc(F)ccc2sn1-c1ccccc1	2.1µM*	?	1.8µM*	?	-2
COc1cc(-c2[nH]ncc2CN2CCN(Cc3cccs3)CC2)cc(OC)c1OC	21µM*	-19%	18µM*	-25%	40
COc1ccc(CNCCC(c2ccc(C)cc2)c2ccco2)cc1 (stereo unspecified)	7.3µM*	.	12µM*	.	.

Screening data from PubChem.
